Data reported in PubChem BioAssay AID1159580 (chemical genetic matrix, 2015).
Among all 5,500 compounds or so, about 2,000 (36%) were called active. Another 18% or so got no clear call; they are omitted. Some of the results follow. Values without a mark were called inactive. Rule as the data show it: active = normalized growth mostly below about 0.91 (no sharp cut-off); inconclusive = no clear call, values can overlap the other calls; inactive = mostly above about 0.92.

Experiment: chemical genetic growth profiling, strain panel (AID 1159580);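 also: tested at 20 µM; growth read once vehicle control cultures reached saturation at 30 °C; 1 = growth at the plate median or of vehicle wells; lower values mean less growth of the strain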
Conditions: growth OD
[1] = S. cerevisiae deletion strains, locus YGR078C, strain PAC10, hits give low values
[2] = S. cerevisiae deletion strains, locus YHR030C, strain SLT2, hits give low values
[3] = S. cerevisiae deletion strains, locus YPL055C, strain LGE1, hits give low values
[4] = S. cerevisiae deletion strains, locus YPL241C, strain CIN2, hits give low values

SMILES: O=C(O)CSCCOc1ccccc1
- normalized growth (S. cerevisiae deletion strains, locus YAL013W, strain DEP1, hits give low values): 1.01
- normalized growth (S. cerevisiae deletion strains, locus YBR229C, strain ROT2, hits give low values): 1.01
- normalized growth (S. cerevisiae deletion strains, locus YCL061C, strain MRC1, hits give low values): 1
- normalized growth (S. cerevisiae deletion strains, locus YDL101C, strain DUN1, hits give low values): 0.997
- normalized growth (S. cerevisiae deletion strains, locus YDL134C, strain PPH21, hits give low values): 1.03
- normalized growth (S. cerevisiae deletion strains, locus YDR150W, strain NUM1, hits give low values): 0.932
- normalized growth (S. cerevisiae deletion strains, locus YEL061C, strain CIN8, hits give low values): 1.01
- normalized growth [1]: 1
- normalized growth [2]: 1.07
- normalized growth (S. cerevisiae deletion strains, locus YHR087W, strain rtc3, hits give low values): 0.998
- normalized growth (S. cerevisiae deletion strains, locus YJR043C, strain POL32, hits give low values): 1.01
- normalized growth (S. cerevisiae deletion strains, locus YJR075W, strain HOC1, hits give low values): 1.02
- normalized growth (S. cerevisiae deletion strains, locus YKL190W, strain CNB1, hits give low values): 1.01
- normalized growth (S. cerevisiae deletion strains, locus YLR039C, strain RIC1, hits give low values): 1.04
- normalized growth (S. cerevisiae deletion strains, locus YLR058C, strain SHM2 (second series), hits give low values): 1.01
- normalized growth (S. cerevisiae deletion strains, locus YLR085C, strain ARP6, hits give low values): 0.997
- normalized growth (S. cerevisiae deletion strains, locus YLR262C, strain YPT6, hits give low values): 1.05
- normalized growth (S. cerevisiae deletion strains, locus YML094W, strain GIM5, hits give low values): 1.01
- normalized growth (S. cerevisiae deletion strains, locus YMR219W, strain ESC1, hits give low values): 1
- normalized growth (S. cerevisiae deletion strains, locus YMR263W, strain SAP30, hits give low values): 1.01
- normalized growth (S. cerevisiae deletion strains, locus YMR307W, strain GAS1, hits give low values): 1.05
- normalized growth (S. cerevisiae deletion strains, locus YNL153C, strain GIM3, hits give low values): 1
- normalized growth (S. cerevisiae deletion strains, locus YNL298W, strain CLA4 (second series), hits give low values): 1.02
- normalized growth (S. cerevisiae deletion strains, locus YNL322C, strain KRE1, hits give low values): 0.997
- normalized growth (S. cerevisiae deletion strains, locus YNR030W, strain Alg12, hits give low values): 1.02
- normalized growth [3]: 1.09
- normalized growth [4]: 0.994
- normalized growth (S. cerevisiae deletion strains, locus YPR135W, strain CTF4, hits give low values): 1.17
- normalized growth (S. cerevisiae strains, strain wild type, hits give low values): 1.02

SMILES: C[N+](C)(CCOc1ccccc1)Cc1ccccc1
- normalized growth [2]: 0.888
- normalized growth (S. cerevisiae deletion strains, locus YHR079C, strain IRE1, hits give low values): 0.844 (active)
- normalized growth (S. cerevisiae deletion strains, locus YJL095W, strain BCK1, hits give low values): 0.869 (active)
- normalized growth (S. cerevisiae deletion strains, locus YJR066W, strain TOR1, hits give low values): 0.799 (active)
- normalized growth (S. cerevisiae deletion strains, locus YLR113W, strain HOG1, hits give low values): 0.805 (active)
- normalized growth (S. cerevisiae deletion strains, locus YNL183C, strain NPR1, hits give low values): 0.788 (active)
- normalized growth (S. cerevisiae deletion strains, locus YOR231W, strain MKK1, hits give low values): 0.887
- normalized growth (S. cerevisiae deletion strains, locus YPL256C, strain CLN2, hits give low values): 0.812 (active)

SMILES: CC[N+](C)(C)Cc1ccccc1Br
- normalized growth (S. cerevisiae deletion strains, locus YAL040C, strain CLN3, hits give low values): 0.99
- normalized growth (S. cerevisiae deletion strains, locus YCL061C, strain MRC1 (second series), hits give low values): 1.01
- normalized growth (S. cerevisiae deletion strains, locus YDR363W, strain ESC2, hits give low values): 0.991
- normalized growth (S. cerevisiae deletion strains, locus YER002W, strain NOP16, hits give low values): 0.993
- normalized growth [1]: 0.99
- normalized growth (S. cerevisiae deletion strains, locus YNL175C, strain NOP13, hits give low values): 1.01
- normalized growth (S. cerevisiae deletion strains, locus YNL197C, strain WHI3, hits give low values): 1.01
- normalized growth (S. cerevisiae deletion strains, locus YNL224C, strain SQS1, hits give low values): 0.983
- normalized growth (S. cerevisiae deletion strains, locus YOR083W, strain WHI5 (second series), hits give low values): 0.974
- normalized growth [3]: 0.999
- normalized growth [4]: 1.01
